{
  "source": "PubChem BioAssay",
  "data": [
    {"tested_on": "Noggin (protein binding on small-molecule microarray)", "assay": "Noggin binders on small-molecule microarray, primary screen, biochemical, 635/667 nm fluorescence (AID 1095);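 note: score merges 667 nm feature fluorescence with signal to noise over triplicate slides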", "settings": "635 nm fluorescence, higher = more signal", "values": [
      {"molecule": "COc1cc2c(cc1O)C(c1ccc(CN3CCCC3)cc1)N(Cc1cc3c(cc1Br)OCO3)CC2", "note": "(stereo unspecified)", "composite z-score": -0.244},
      {"molecule": "CCCC[C@@H]1C[C@H]1[C@@H](NC(=O)c1cccs1)c1ccccc1C(F)(F)F", "composite z-score": -0.597},
      {"molecule": "CCOC(=O)C1=C[C@@H](c2ccccc2)N(S(=O)(=O)c2ccc(C)cc2)[C@H]1c1ccc(OC)cc1", "composite z-score": 0.221},
      {"molecule": "C=CCC(OC(C)=O)[C@@H]1[C@@H](N(Cc2ccc(-c3cccc(C(F)(F)F)c3)o2)C(=O)Cc2ccc(OC)cc2)c2cc(OCCCO)ccc2N1C(=O)c1ccc(-c2ccccc2)cc1", "note": "(stereo partly specified)", "composite z-score": -0.478},
      {"molecule": "C=CC[C@@H](OC(=O)Nc1ccc(SC)cc1)c1ccc(O)c(F)c1", "composite z-score": 0.713},
      {"molecule": "CCCCC=C[C@@H](NC(=O)OCc1ccccc1Cl)c1ccccc1", "composite z-score": 1.34},
      {"molecule": "C=CCC(OC(C)=O)[C@@H]1[C@@H](N(Cc2cccc3ccccc23)C(=O)Cc2ccc(OC)cc2)c2cc(OCCCO)ccc2N1C(=O)c1ccc(-c2ccccc2)cc1", "note": "(stereo partly specified)", "composite z-score": -0.424},
      {"molecule": "CCCC=C(CCC)[C@@H](NP(=O)(c1ccccc1)c1ccccc1)c1ccc(-c2ccccc2)cc1", "composite z-score": 0.649},
      {"molecule": "COCCCNC(=O)[C@@]1(CCC(=O)OC(C)(C)C)N=C(c2ccc(OCCCO)cc2)O[C@H]1c1ccccc1N=[N+]=[N-]", "composite z-score": -0.0445},
      {"molecule": "O=C(Cc1ccccc1)[C@H]1C2C=CCCC(c3ccccc3)=C2CN1Cc1ccccc1", "note": "(stereo partly specified)", "composite z-score": -0.0884},
      {"molecule": "COC(=O)[C@@]1(Cc2ccc(F)cc2)[C@H]2c3cc(C(=O)N4CCCC4)n(Cc4ccc(C)c(F)c4F)c3C[C@H]2CN1C(=O)c1ccccc1", "composite z-score": -0.849},
      {"molecule": "COc1ccc(C#Cc2ccc3c(c2)[C@]2(C(=O)N3)[C@H](C(=O)O)[C@H]3C(=O)O[C@H](c4ccccc4)[C@H](c4ccccc4)N3[C@@H]2c2ccc(O)cc2)cc1", "composite z-score": -0.654},
      {"molecule": "CCC#CCN(Cc1ccccc1Br)[C@H](/C=C/C1CC1)[C@@H](O)Cc1ccccc1", "composite z-score": -0.679},
      {"molecule": "COC(=O)[C@@]1(Cc2ccccc2)[C@H]2c3cc(C(=O)N(C)C)n(Cc4ccc(C)o4)c3C[C@H]2CN1C(=O)c1ccccc1", "composite z-score": -0.471},
      {"molecule": "CC(C)NC(=O)[C@@]1(C)c2ccccc2C(=O)N(Cc2ccc(OC(F)(F)F)cc2)[C@H]1c1ccc(CO)cc1", "composite z-score": -0.748},
      {"molecule": "COc1ccc([Si](C)(C)[C@@H]2[C@@H](CC(=O)N3CCC[C@H]3CO)O[C@]3(C(=O)N(Cc4cccc(N5C(=O)COc6ccccc65)c4)c4ccccc43)[C@H]2C)cc1", "composite z-score": 0.942},
      {"molecule": "CCCC[C@@H](O)C1=C(COC)C[C@H]2C(=O)N(C)C(=O)[C@H]2[C@H]1CO", "composite z-score": 0.578},
      {"molecule": "COc1ccc([Si](C)(C)[C@@H]2[C@@H](CC(=O)N(CCO)Cc3ccccc3)O[C@]3(C(=O)N(Cc4cccc(N5CCCCC5=O)c4)c4ccccc43)[C@H]2C)cc1", "composite z-score": 1.45},
      {"molecule": "COc1ccc(CCNC(=O)[C@@]2(Sc3ccc(C)cc3)CC(=O)N(Cc3ccccc3C(F)(F)F)[C@@H]2c2ccc(CO)cc2I)cc1", "composite z-score": -1.46},
      {"molecule": "[N-]=[N+]=Nc1ccccc1[C@@H]1OC(c2ccc(OCCCO)cc2)=N[C@]1(Cc1ccccc1)C(=O)N1CCCCC1", "composite z-score": 0.847},
      {"molecule": "Cc1ccc(S[C@]2(C(=O)NCc3ccccc3)CC(=O)N(C3CCCCC3)[C@@H]2c2ccc(CO)cc2I)cc1", "composite z-score": 0.147},
      {"molecule": "COc1ccc([Si](C)(C)[C@H]2[C@H](CC(=O)N(CCO)Cc3ccccc3)O[C@@]3(C(=O)N(C)c4c(Br)cc(C)cc43)[C@@H]2C)cc1", "composite z-score": 1.79},
      {"molecule": "[N-]=[N+]=Nc1ccccc1[C@@H]1OC(c2ccc(OCCCO)cc2)=N[C@]1(Cc1ccccc1)C(=O)O", "composite z-score": 0.522},
      {"molecule": "CCCC1(C(=O)OC)C=C2C(=C(C)C(=O)C2C)CN1", "note": "(stereo unspecified)", "composite z-score": -0.0743},
      {"molecule": "COCC(=C=CC[C@H](O)c1ccccc1OCCO)C[C@H](O)c1ccccn1", "composite z-score": 0.808},
      {"molecule": "Oc1ccc2cc[n+](Cc3cc4c(cc3Br)OCO4)cc2c1", "composite z-score": -0.883},
      {"molecule": "CC(C)[Si]1(C(C)C)OCc2cc(C3CC3)nc(-c3ccc(Oc4ccccc4)cc3)c21", "composite z-score": -0.27},
      {"molecule": "[N-]=[N+]=Nc1ccccc1C[C@]1(C(=O)N2CCOCC2)COC(c2ccc(OCCCO)cc2)=N1", "composite z-score": 0.182},
      {"molecule": "[N-]=[N+]=Nc1ccccc1C[C@@]1(C(=O)NCCN2CCOCC2)N=C(c2ccc(OCCCO)cc2)O[C@@H]1c1ccccc1N=[N+]=[N-]", "composite z-score": 0.325},
      {"molecule": "CCCCC(CC)C(O)C1C=CC2C(=O)N(C)C(=O)C2N1Nc1ccccc1", "note": "(stereo unspecified)", "composite z-score": 0.123},
      {"molecule": "O=C1N(CCS(=O)(=O)c2ccccc2)c2ccccc2[C@H]2OC(c3ccc(OCCCO)cc3)=N[C@@]12Cc1ccccc1", "composite z-score": 1.56},
      {"molecule": "COc1ccc(C#Cc2ccc3c(c2)[C@]2(C(=O)N3)[C@H](c3ccc(O)cc3)N3[C@H](c4ccccc4)[C@H](c4ccccc4)OC(=O)[C@H]3[C@@H]2C(=O)Nc2nc3ccccc3s2)cc1", "composite z-score": 0.46},
      {"molecule": "CCOc1cc(C(O)C2C=CC3C(=O)NC(=O)C3N2Nc2ccc(Cl)cc2Cl)ccc1O", "note": "(stereo unspecified)", "composite z-score": -0.26},
      {"molecule": "Cc1ccc(S[C@]2(C(=O)NCC(F)(F)F)CC(=O)N(Cc3cc(C(F)(F)F)cc(C(F)(F)F)c3)[C@@H]2c2ccc(CO)cc2I)cc1", "composite z-score": -0.716},
      {"molecule": "C=CCC(OC(C)=O)[C@@H]1[C@@H](N(Cc2cc3ccccc3o2)C(=O)Cc2ccc(F)cc2)c2cc(OCCCO)ccc2N1C(=O)Cc1ccc2ccccc2c1", "note": "(stereo partly specified)", "composite z-score": 0.129},
      {"molecule": "CO[C@H]1O[C@H](CO)[C@@H](OC(=O)Nc2ccccc2)[C@H](OC(=O)c2cc3ccccc3[nH]2)[C@H]1OC(=O)c1cc2ccccc2[nH]1", "composite z-score": 0.248}
    ]}
  ]
}
